Source: PubChem BioAssay (NCATS)
Values joined by “and” are separate entries in the source; they are usually repeats but may differ in a detail not shown here. Identical values can stand only once. Results filed as inconclusive are left out. Entries that show only a call come without a potency. Values without a mark were called inactive. Active and inactive are the calls of the source. Unless noted, the call rests on the fitted dose curve; in most records, active means well fitted curve in the direction sought with a large enough effect; inconclusive means small, poorly fitted or top-dose-only effect, or another doubt; inactive means no such curve, though single readings can be large; an effect the other way counts as inactive or inconclusive.

What was measured:
[1] = S16 Schwann cell viability assay (CellTiter-Glo assay) (AID 624031);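 further: cellular ATP luminescence as a viability measure; series mostly up to about 58 µM; nearly all actives have a fitted effect of over 70% in size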
Method in brief: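 This viability control uses native rat S16 Schwann cells grown in DMEM plus 10% FBS. After a 24 h compound treatment at 37 °C, CellTiter-Glo luminescence reports ATP content, scaled against DMSO-treated and cell-free wells.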

[2] = S16 Schwann cell PMP22 intronic element firefly luciferase assay (AID 624032); further: series mostly up to about 58 µM; nearly all actives have a fitted effect of over 30% in size
Method in brief: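 Luciferase reporter of PMP22 intronic-element expression in stably transfected S16 rat Schwann cells, read by ONE-Glo luminescence after 24 h compound exposure at 37 C. Activity scaled between DMSO (0%) and positive-control PTC124; concentration-effect curves quality-classified.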

[3] = S16 Schwann cell PMP22 intronic element beta-lactamase assay (AID 624044; calls by dose curve; further: nearly all actives have a fitted effect of over 15% in size; further: potency means the concentration at half of the fitted maximal effect)
Method in brief: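 Rat S16 Schwann cells with beta-Lac driven by a PMP22 intronic element, compound-treated 24 h at 37 °C. LiveBLAzer FRET B/G read: 460 nm normalized to potassium clavulanate vs DMSO; 535 nm FRET as viability; concentration-effect curves classified.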

[4] = qHTS assay for small molecule agonists of the antioxidant response element (ARE) signaling pathway (AID 651741; active means well fitted activation curve with a large enough effect in the signal ratio; the % refers to the signal ratio; further: potency means the concentration at half of the fitted maximal effect)
Method in brief: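 Seeding 2,000 ARE-bla HepG2 cells per well preceded a 5 h incubation at 37 C/5% CO2 and a 16 h compound exposure at 37 C. Beta-lactamase reporter activity was then quantified by fluorescence after 2 h with LiveBLAzer B/G FRET substrate.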

[5] = qHTS assay for small molecule activators of the p53 signaling pathway (AID 651743; active means well fitted activation curve with a large enough effect in the signal ratio, not every such curve was filed as active; the % refers to the signal ratio; further: series mostly up to about 92 µM); conditions: HCT-116 p53RE-bla, beta-lactamase FRET ratio, 16 h; activation: hits give high values
Method in brief: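 Screen for p53 pathway agonists uses stably transfected p53RE-bla HCT-116 cells, 4,000 per well, treated 16 h at 37 C with compounds in DMSO.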

SMILES | Potency [1] | Potency [2] | Potency [3] | Potency [4] | activation [5]
COc1cc(C(=O)NCc2ccc(OCCN(C)C)cc2)cc(OC)c1OC | inactive | inactive | inactive | – | –
OC[C@H]1O[C@@H]2O[C@H]3[C@H](O)[C@@H](O)[C@@H](O[C@H]4[C@H](O)[C@@H](O)[C@@H](O[C@H]5[C@H](O)[C@@H](O)[C@@H](O[C@H]6[C@H](O)[C@@H](O)[C@@H](O[C@H]7[C@H](O)[C@@H](O)[C@@H](O[C@H]8[C@H](O)[C@@H](O)[C@@H](O[C@H]1[C@H](O)[C@H]2O)O[C@@H]8CO)O[C@@H]7CO)O[C@@H]6CO)O[C@@H]5CO)O[C@@H]4CO)O[C@@H]3CO | inactive | inactive | – | inactive | –
CCCN(CCC)S(=O)(=O)c1ccc(C(=O)O)cc1 | inactive | inactive | – | inactive | -0.245% and -0.015%
O=c1[nH]c(=O)n([C@H]2C[C@H](O)[C@@H](CO)O2)cc1F | inactive | – | 5.6 nM (active) | – | –
CCCCC(CC)COC(=O)c1ccc(N(C)C)cc1 (stereo not drawn) | inactive | inactive | inactive | – | 0.436% and -4.01%
NS(=O)(=O)Cc1noc2ccccc12 | inactive | inactive | inactive | – | –
C/C=C/c1ccc(O)c(OC)c1 | inactive | inactive | – | 30.6 µM (active) and 42.2 µM (active) | -3.74% and -0.0356%
CCOC(=O)Nc1ccc2c(c1)N(C(=O)CCN1CCOCC1)c1ccccc1S2 | inactive | – | inactive | – | –
CC1(COc2ccc(CC3SC(=O)NC3=O)cc2)CCCCC1 (stereo not drawn) | inactive | inactive | inactive | – | –
